The values that follow come from PubChem BioAssay AID463173 (ICCB-Longwood Screening Facility, Harvard Medical School, 2010).

The structures appear in SMILES notation. The campaign covered roughly 52,000 compounds. About 4,300 (8.3%) were called active. No stated cut-off is given here; in the data, active means survival mostly below about 52% (no sharp cut-off); inactive means mostly above about 56%. What follows is part of a selection rich in actives, with near analogues and random picks from the rest.

The test system of the assay is DeltatarO mutant. Kind of assay: growth inhibition of S. aureus wild type versus tarO mutant, primary screen, teichoic acid synthesis inhibitors, RN4220, OD600 (AID 463173). The settings on record: OD600, 18 h, hits give low values, screened at 18.75 µg/mL (by protocol).
Take `Cc1ccc(S(=O)(=O)c2nc(-c3cccc(C)c3)oc2N2CCN(c3ccccc3)CC2)cc1`: the survival is 114% (inactive).

Turning to `Cc1ccc2c(c1)N(C(=O)N1CCC(C(=O)NC3CCCCCC3)CC1)CCO2`, the survival was 82% (inactive).

For the compound `CCN(CC)c1cc(C)c2cc(NC(=O)c3ccccc3OC)ccc2n1`, the survival is 7% (active).

With `COc1ccccc1-c1nc(S(=O)(=O)c2ccc(Cl)cc2)c(N2CCCCCC2)o1`, the survival was 60% (inactive).

Consider `COc1ccc(-c2cc(C(=O)Oc3ccc(C)c(C)c3)c3ccccc3n2)cc1`, for which the survival is 40% (active).

With `CCc1nc2ccccc2n1CCCCOc1ccccc1C`, the survival was 0% (active).

Turning to `CCOC(=O)c1cc(-c2ccccc2)n(CCC(=O)NCCc2ccc(C)cc2)c1C`, the survival was 71% (inactive).

As for `CCn1c(CNC(=O)C(OC)c2ccccc2)nnc1SC` (stereo not given), the survival was 87% (inactive).

`CC(C)(C)c1ccc(-c2nc(S(=O)(=O)c3ccccc3)c(N3CCOCC3)o2)cc1`: the survival was 37% (active).

In the case of `CCc1ccc(CNC(=O)CSc2cc(=O)n(CC)c3ccccc23)cc1`, the survival is 87% (inactive).

Turning to `Cc1nn(-c2cccc(Cl)c2)c2nc(-c3cccnc3)cc(C(F)(F)F)c12`, the survival is 45% (inactive).

Regarding `Cc1nnsc1C(=O)Oc1ccc(C#N)cc1`, the survival was 89% (inactive).

In the case of `CCOc1ccccc1NC(=O)Cn1c(=O)n(Cc2ccccc2)c(=O)c2c(C)c(C)sc21`, the survival was 66% (inactive).

As for `CCOc1ccc(N2CC(c3nc4ccccc4n3CCCOc3ccc(OC)cc3)CC2=O)cc1` (stereo not given), the survival is 44% (active).

With `COc1ccc(CCNS(=O)(=O)c2ccc(N3CCCCS3(=O)=O)cc2)cc1`, the survival was 79% (inactive).

On to `Cc1ccc(NC(=O)CN2C(=O)c3ccccc3Sc3ccc(C(=O)N4CCOCC4)cc32)c(Cl)c1`, for which the survival is -5% (active).

Regarding `Cc1ccc(-c2noc(-c3ccccc3OCC(=O)Nc3ccccc3[N+](=O)[O-])n2)cc1`, the survival is 60% (inactive).

On to `Cc1ccccc1CN1C(=O)c2ccccc2Sc2ccc(C(=O)NC3CCCCC3)cc21`, for which the survival is 71% (inactive).

Consider `CC(C)Oc1ccc(CNC(=O)c2cnc3sc(N4CCCCC4)nn3c2=O)cc1`, for which the survival is 124% (inactive).

Turning to `Cc1sc(-n2cccc2)c(C(C)NC(=O)Nc2ccccc2Cl)c1C` (stereo not given), the survival is 61% (inactive).

For the compound `COc1cccc(-c2nnc(SCC(=O)N3c4ccccc4Sc4ccccc43)o2)c1`, the survival is 35% (active).

On to `Nc1c(C(=O)NCc2ccc(Cl)cc2Cl)nnn1Cc1ccc(Br)cc1`, for which the survival was 45% (active).

Regarding `Cc1ccc(NC(=O)C2CCN(c3nc4ccccc4nc3C(F)(F)F)CC2)cc1C`, the survival was 91% (inactive).

With `Cc1ccc(NC(=O)c2nc(S(C)(=O)=O)ncc2N(Cc2ccccc2)Cc2ccco2)c(C)c1`, the survival is 53% (inactive).

As to `COc1ccccc1CNC(=O)C1CCN(S(=O)(=O)c2ccc3[nH]c(=O)ccc3c2)CC1`, the survival was 102% (inactive).

As for `CCCCCOc1ccc(Cn2c(=O)oc3ccccc32)cc1`, the survival was 124% (inactive).

On to `O=C(O)COCC(=O)Nc1ccc2c(c1)CCC2`, for which the survival was 103% (inactive).

Take `Cc1nc2ccccc2c(=O)n1CC(C)C`: the survival was 64% (inactive).

Turning to `CCCCNC(=O)CSc1nc2cc3c(cc2c(=O)n1CCCC(=O)NCCc1ccc(OC)c(OC)c1)OCO3`, the survival is 109% (inactive).

As to `Cc1ccccc1Oc1nc2c(c(=O)n(C)c(=O)n2C)n1Cc1ccc(Br)cc1`, the survival is 143% (inactive).

For `Cc1ccc(-c2onc(C)c2C)cc1S(=O)(=O)Nc1ccc(Cl)cn1`, the survival was 97% (inactive).

`CCOc1ccc(-c2cn3c(n2)sc2cc(C(=O)NCCC4=CCCCC4)ccc23)cc1`: the survival was 87% (inactive).

Consider `CCC(=O)Nc1ccc(-c2nnc3c4ccccc4c(C)nn23)cc1`, for which the survival was 90% (inactive).

As to `CCc1ccccc1NC(=O)c1c(NC(=O)c2ccccc2)sc2c1CCCC2`, the survival was 42% (active).

With `Cc1ccccc1-c1nc(CNC(=O)Nc2ccccc2)c(C)o1`, the survival is 89% (inactive).

As for `Cc1c(CC(=O)NCCc2ccccc2F)c(=O)oc2cc(O)c(Cl)cc12`, the survival was 59% (inactive).

Turning to `COc1ccc(N2CCN(C(=O)c3noc4c3CCCCC4)CC2)cc1`, the survival was 72% (inactive).

As for `O=C(NC1CC(=O)N(c2ccccc2)C1)c1ccc(S(=O)(=O)N2CCCCC2)cc1` (stereo not given), the survival was 17% (active).

For `COc1ccc2oc(=O)cc(CN3CCN(c4ccccc4OC)CC3)c2c1`, the survival was 77% (inactive).

On to `COc1ccc(CC(=O)Nc2sc3c(c2C(=O)Nc2ccccc2)CCCCC3)cc1`, for which the survival was 68% (inactive).

With `COc1cc(NC(=O)CC(c2cccs2)N2Cc3ccccc3C2=O)cc(OC)c1OC` (stereo not given), the survival is 49% (inactive).

On to `O=C(CSc1nc2cc3ccccc3cc2[nH]1)Nc1cccc(C(F)(F)F)c1`, for which the survival was 74% (inactive).

With `CCC(C#CCN1CCCCC1)(CC)OC(C)=O`, the survival was 98% (inactive).

On to `COc1ccc2nc(N3CCN(C(=O)c4ccco4)CC3)sc2c1`, for which the survival is 88% (inactive).

For the compound `Cc1ccc(C(=O)NCC(c2cccnc2)N2CCc3ccccc32)cc1C` (stereo not given), the survival was 55% (inactive).

As to `Cc1c(C(=O)Nc2ccncc2)oc2ccccc12`, the survival was 98% (inactive).

Consider `CCOc1ccc(-n2cc(-c3ccccc3)c3c(NC4CCCC4)ncnc32)cc1`, for which the survival was 104% (inactive).

With `COc1ccc(-c2onc(C)c2C)cc1S(=O)(=O)NCc1ccco1`, the survival is 67% (inactive).

Regarding `O=C(CSc1ccccc1)NCc1ccc2c(c1)CCN2C(=O)c1ccc(F)cc1`, the survival was 88% (inactive).

As for `COCCNC(=O)c1cc2n(n1)CCCN(Cc1ccc(C)cc1)C2=O`, the survival is 78% (inactive).

Turning to `CCc1ccc(NC(=O)Cn2c(=O)c3cc(Cl)ccc3n3nncc23)cc1`, the survival is 80% (inactive).

Take `Cc1ccc(CNC(=O)CCCN2C(=O)CCn3nc(-c4cn(C)c5ccccc45)cc32)cc1`: the survival was 87% (inactive).

Take `CCOC(=O)c1cccc(NC(=O)CCC(=O)N2CC(C)Oc3ccc(C)cc32)c1` (stereo not given): the survival is 51% (inactive).

As for `COc1ccc(NC(=O)CSc2nc(-c3ccc(OC)cc3)[nH]c2-c2ccc(OC)cc2)cc1`, the survival is 71% (inactive).

For the compound `CCCN(CCC)c1nn2c(=O)c(C(=O)NCc3cccc(OC)c3)cnc2s1`, the survival was 84% (inactive).

On to `O=C(c1ccc2c(c1)N(Cc1c(F)cccc1Cl)C(=O)c1ccccc1S2)N1CCCC1`, for which the survival is 74% (inactive).

As to `COc1ccccc1/C=C/C(=O)Nc1nc2n(n1)C(c1ccc(F)cc1)C=C(c1ccccc1)N2` (stereo not given), the survival is 65% (inactive).

Take `Cc1cccc(-c2nc3c4ccccc4n(Cc4cccc(Cl)c4)c(=O)n3n2)c1`: the survival is 97% (inactive).

`COc1ccccc1OCCCn1c(-c2ccc(Cl)cc2)nc2ccccc2c1=O`: the survival is 29% (active).

Turning to `Cc1ccc2[nH]c3c(=O)n(CC(=O)N(C)c4cc(Cl)ccc4C)ncc3c2c1`, the survival is 89% (inactive).
